Consider five compounds from PubChem BioAssay AID1468 (National Center for Advancing Translational Sciences (NCATS), 2008).

In all, about 280,000 compounds went through this assay and about 1,100 (0.39%) were called active. About 7% were inconclusive and are not listed. Calls follow the shape of the dose curve; as a rule, active = well fitted inhibition curve with a large enough effect; inconclusive = small, poorly fitted or top-dose-only effect, or effect the other way; inactive = flat fitted curve, though single readings scatter. Many of the other results were omitted from the sample, so actives are more common in it than they were.
% is scaled to controls: 0 for no effect and ±100 for the full control effect; potency is read from the fitted curve at half-maximal effect.

Sequence of Microtubule-associated protein tau (Homo sapiens) (P10636 561-689 P618L limits assumed): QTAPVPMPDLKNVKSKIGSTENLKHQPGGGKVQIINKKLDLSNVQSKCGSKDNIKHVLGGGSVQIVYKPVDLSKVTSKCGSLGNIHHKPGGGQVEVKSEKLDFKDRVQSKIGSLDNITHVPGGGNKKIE

For this experiment, the target named is Microtubule-associated protein tau (Homo sapiens) (UniProt P10636). Briefly: qHTS for Inhibitors of Tau Fibril Formation, Fluorescence Polarization. Also: nearly all actives have a fitted effect of over 55% in size. The conditions noted are these: K18 P301L tau heparin fibrillization, Alexa594 FP, 6 h; series mostly up to 57.7 µM; activity, negative = inhibition: at the top concentration. An excerpt:
NIH Molecular Libraries Probe Production Network [MLPCN]
NIH Chemical Genomics Center [NCGC]
Assay Provider: Carlo Ballatore, University of Pennsylvania
The microtubule-associated protein tau is an abundant protein in the axons of neurons that stabilizes microtubules. With its ability to modulate microtubule dynamics, tau contributes directly or indirectly, to key structural and regulatory cellular functions. Particularly important is the influence tau exerts on axonal transport, which allows signaling molecules, trophic factors and other essential cellular constituents to travel along the axons. Under pathological conditions, tau becomes sequestered into insoluble aggregates called neurofibrillary tangles. This phenomenon is believed to have pathological consequences by promoting axonal transport deficits that ultimately lead to synaptic dysfunction and neuronal loss. To identify inhibitors of tau aggregation, a heparin-induced tau fibril formation assay was used that employed a recombinantly expressed fragment of tau, K18 (Q242-E372), bearing a P301L mutation (Gustke et al. 1994; Hong et al. 1998).
Gustke, N., B. Trinczek, et al. (1994). "Domains of tau protein and interactions with microtubules." Biochemistry 33(32): 9511-22.
Hong, M., V. Zhukareva, et al. (1998).
Li, W. and V. M. Lee (2006). "Characterization of two VQIXXK motifs for tau fibrillization in vitro." Biochemistry 45(51): 15692-701.
von Bergen, M., S. Barghorn, et al. (2001). "Mutations of tau protein in frontotemporal dementia promote aggregation of paired helical filaments by enhancing local beta-structure." J Biol Chem 276(51): 48165-74.
NCGC Assay Protocol Summary:
For screening, 2 uL/well human K18 P301L (15 uM unlabeled and 0.24 uM Alexa 594-labeled tau final concentrations) in reagent buffer (100 mM sodium acetate pH 7) was dispensed into black solid 1536-well plates (Grenier) using a solenoid-based dispenser. Following transfer of 23 nL compound or DMSO vehicle by a pin tool, 2 uL/well heparin (20 uM final concentration) in reagent buffer was added and the plate centrifuged 15 s at 1000 RPM. Plates were incubated 6 hr at 37 C and then 1 uL/well ThT (30 uM final concentration) was added. After a 1 hr ambient incubation, the plates were read by an Envision (Perkin Elmer) to monitor Alexa 594 FP (555 nm excitation and 632 nm emission).
Keywords: NIH Roadmap, MLPCN, MLI, MLSMR, NCGC, qHTS, tau, tauopathies, Alzheimer's disease, fibril, neurodegeneration, aggregation
Regarding `CC[N+](C)(CC)CCC[n+]1c(-c2ccccc2)c2cc(N)ccc2c2ccc(N)cc21`, the Potency is 6.31 µM (active).
For `CCCN(C/C=C/I)C1CCc2ccc(O)cc2C1` (stereo not given), the “activity, negative = inhibition” value is -3.39% (inactive).
The same measure, in the same setting: as for `c1ccc2sc(SNC3CCCCC3)nc2c1`, the figure is 2.44% (inactive).
Take `CN(C)[C@@H]1C(=O)C(C(N)=O)=C(O)[C@@]2(O)C(=O)C3=C(O)c4c(O)cccc4[C@@](C)(O)C3CC12` (stereo not given in full): the “activity, negative = inhibition” value is -1.29% (inactive).
Turning to `CO[C@@H]1C[C@@H](C[C@H]2CC[C@H](C)[C@@H]([C@@H](C)C(=O)O)O2)O[C@]2(O[C@](C)([C@H]3CC[C@@](C)(C4OC([C@H]5O[C@@](O)(CO)[C@H](C)C[C@@H]5C)C[C@@H]4C)O3)C[C@H]2C)[C@@H]1C` (stereo not given in full), the “activity, negative = inhibition” value is -0.541% (inactive).
